Screening results: PubChem, National Center for Advancing Translational Sciences (NCATS)
LASV entry inh: blocks Lassa virus binding to or entry into cells | AID 540256 | Lassa virus pseudotype entry inhibition, cell reporter | 300,000 compounds, 1.2% hits | Potency, µM (highest dose often 37.9 µM), hits mostly inhibitors; calls by dose curve; tested in HEK293 cells; further: nearly all actives have a fitted effect of over 50% in size
MARV entry inh: inhibitors of Marburg virus binding or cell entry; Potency, µM (highest dose often 37.8 µM), usual class: inhibitors; 300,000 compounds, 1.8% hits; AID 540276; Marburg virus pseudotyped entry inhibition, cell reporter; calls by dose curve; tested in HEK293 cells
CHX counter: counter-screen hit for Shiga toxin inhibitors, cycloheximide; max response, %; 300,000 compounds, 12% hits; cell reporter, cycloheximide protein synthesis inhibition counterscreen; in the data active means max response mostly above about 13%, no sharp cut-off; inactive means mostly below about 14%; further: read at 38.3 µM for the half of the compounds with a filed dose
Shiga toxin inh: Shiga toxin inhibition | Vero cells, Shiga toxin protein synthesis inhibition reporter | inhibition, % at 38.7 µM | 290,000 compounds, 9.2% hits | AID 2315; in the data active means inhibition mostly above about 28%, no sharp cut-off; inactive means mostly below about 43%
Large screens that a line does not name were inactive. Rows were chosen to be rich in hits. Some 12% of all compounds tested hit in one or more screens of this group.

Cc1ccc(N/N=C2\CC(=O)c3ccccc32)cc1Cl	CHX counter 12.6 (no result: LASV entry inh, MARV entry inh)
C/C(=N\NC(=O)c1ccc(Cl)c(Cl)c1)c1cccc(NC(=O)C(C)C)c1	none
COc1ccc(-c2nc(C)c(CCNC(=O)C(=O)Nc3ccccc3C#N)s2)cc1OC	none (no result: MARV entry inh, CHX counter, Shiga toxin inh)
Cc1ccc(C(=O)CSc2ncc3c(n2)-c2ccccc2N(Cc2ccc(Cl)cc2)S3(=O)=O)cc1	none (no result: MARV entry inh, CHX counter, Shiga toxin inh)
COc1ccc(NC(=O)c2ccccc2Oc2ccccc2)cc1	none (no result: LASV entry inh, MARV entry inh)
O=C(Nc1ccc(Cl)cc1)Nc1ccc(Br)cn1	LASV entry inh inconclusive
CCC(=O)N1CCc2cc(S(=O)(=O)CCC(=O)N3CCN(c4ccccc4Cl)CC3)ccc21	none (no result: CHX counter, Shiga toxin inh)
C=CCNc1oc(COc2ccc(C)cc2)nc1C#N	CHX counter 25.5, Shiga toxin inh 136.3 (no result: LASV entry inh, MARV entry inh)
O=C(Nc1ccc(F)cc1F)N1CCCCCC1	CHX counter 27 (no result: LASV entry inh, MARV entry inh)
O=C(Oc1cccc(NC2=NS(=O)(=O)c3ccccc32)c1)c1cccnc1	none
Cn1nnnc1SCC(=O)Nc1nc2c(s1)CCCC2	MARV entry inh inconclusive, CHX counter 42, Shiga toxin inh 70
Cc1ccc(C(=O)COC(=O)c2cc(-c3cccs3)nc3ccccc23)cc1	none (no result: CHX counter, Shiga toxin inh)
COc1ccc(C(C(=O)NC2CCCC2)N(CCCO)C(=O)c2snc(C(N)=O)c2N)cc1 (stereo not given)	none
CCc1nc2ccc(C(=O)N3CCN(c4ccc([N+](=O)[O-])cc4)CC3)cc2nc1CC	none (no result: LASV entry inh, MARV entry inh)
Cc1cc(Br)cc2c(C(=O)NCC3CCCO3)cc(-c3ccccc3)nc12 (stereo not given)	none
COc1ccc(CCCc2nnc(SCC(=O)Nc3cccc(C)c3)o2)cc1C	none (no result: CHX counter, Shiga toxin inh)
Cc1ccc2nc(N/C(=N/S(=O)(=O)c3ccc(F)cc3)c3ccccc3)sc2c1	CHX counter 48, Shiga toxin inh 132 (no result: LASV entry inh, MARV entry inh)
Cc1cc2nc(-c3ccc(SCc4ccccn4)nc3)[nH]c2cc1C	LASV entry inh inconclusive, MARV entry inh inconclusive, CHX counter 34, Shiga toxin inh 98
OCCNc1nc(-c2ccccc2)nc2ccccc12	none
Cn1c(Oc2ccc(F)cc2)c(C=O)c2ccccc21	MARV entry inh inconclusive
O=C1/C(=C\c2cc(Cl)c(O)c(Cl)c2)SC(=S)N1Cc1ccccc1	LASV entry inh 4µM, MARV entry inh 6.3µM
CC(=O)Nc1ccc(-c2csc(NCCc3ccccc3)n2)cc1	LASV entry inh inconclusive, MARV entry inh inconclusive, CHX counter 21.2
O=C(NCc1ccccc1Cl)c1ccc(NC(=O)N2CCSc3ncccc32)cc1	none (no result: MARV entry inh, CHX counter, Shiga toxin inh)
Cc1ccc(N/N=C/c2ccc(N3CCOCC3)cc2)cc1C	CHX counter 59, Shiga toxin inh 136
COc1cc(/C=N/Nc2ccccn2)cc(OC)c1O	LASV entry inh 7.9µM, MARV entry inh inconclusive, CHX counter 25, Shiga toxin inh 63
COC(=O)c1c(NC(=O)c2ccc([N+](=O)[O-])o2)sc2c1CCN(C(C)C)C2	LASV entry inh inconclusive, MARV entry inh inconclusive, CHX counter 23
Fc1ccccc1NC(=S)NCCc1ccc(Cl)cc1	MARV entry inh inconclusive, CHX counter 53, Shiga toxin inh 74
Cc1ccnc(SCc2cc(=O)c(OC(=O)c3ccc(S(=O)(=O)N(C)C)cc3)co2)n1	none
O=C(C1CC(c2ccccc2O)=NO1)N1CCC2(CC1)OCCO2 (stereo not given)	MARV entry inh inconclusive, CHX counter 25
CCn1ncc(C(=O)Nc2cc(C)on2)c1C	CHX counter 47
Cc1ccc(SCC(=O)NNC(=O)c2cncc(Br)c2)cc1	MARV entry inh inconclusive (no result: CHX counter, Shiga toxin inh)
COc1cc(OC)c(N(C)S(=O)(=O)c2cccc(C(=O)Nc3nccs3)c2)cc1Cl	LASV entry inh inconclusive, MARV entry inh 8.9µM (no result: CHX counter, Shiga toxin inh)
Cc1ccc(C(=O)NN=C2CCCCCC2)s1	CHX counter 46.8, Shiga toxin inh 58.8 (no result: LASV entry inh, MARV entry inh)
CCn1cc(C(=O)OCC(=O)c2cc(C)n(-c3ccccc3F)c2C)c(=O)c2ccc(C)nc21	none
Cc1ccc(N(C(=O)CNC(=O)c2ccco2)C(C(=O)NC2CCCCC2)c2cccnc2)cc1 (stereo not given)	none
CCOc1ccc(OCCN2C(=O)c3ccccc3C2=O)cc1	none (no result: LASV entry inh, MARV entry inh)
O=C(Nc1cccc(F)c1)c1ccc(Br)o1	MARV entry inh inconclusive, CHX counter 60, Shiga toxin inh 77
Cc1cc(C(=O)CSc2nnc(-c3ccncc3)n2-c2ccccc2)c(C)n1C	none
Cc1cccc(C(=O)N/N=C/c2ccoc2)c1	CHX counter 36, Shiga toxin inh 78
COc1cccc(OCc2cc(C(=O)NCCc3cccc(C)n3)no2)c1	none
Cc1ccc(C(C)C)c(OCc2nc(-c3nonc3N)no2)c1	CHX counter 28, Shiga toxin inh 101 (no result: LASV entry inh, MARV entry inh)
O=C(OCC(=O)N1CCN(C(=O)c2ccco2)CC1)c1ccccc1OCc1ccccc1	none
